Screening results as filed in PubChem.
SMN2 splice enh: increases expression of the SMN2 splice variant. HEK293 SMN2-luciferase splicing reporter, luminescence, 30-36 h. Potency, µM (titrated, usually from 46.1 µM), for inactives: at the top dose activity change, positive = activation, actives largely listed as activators. 2.8% of 210,000 active; further: % of control where 0% means no effect; nearly all actives have a fitted effect of over 55% in size
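HEK293 cells carry an SMN2 […]–luciferase reporter in which exon 7 inclusion puts luciferase in frame. Cells were plated 10-12 h before compound addition, then incubated 30-36 h at 37C. ONE-Glo luminescence was read; sodium butyrate at 4.5 mM final served as control.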
Rab9 promoter act: activates the Rab9 promoter; AID 485297; Huh7 Rab9 promoter-luciferase reporter, luminescence, 24 h; Potency, µM (top dose mostly 9.22 µM), for the others: at the highest dose activation, negative = inhibition, usual class: activators; 2.8% of 320,000 active; further: % of control where 0% means no effect; nearly all actives have a fitted effect of over 60% in size
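Measured in stably transfected Huh7 cells bearing a Rab9 promoter–luciferase construct: 24 h compound treatment at 37 °C, followed by luminescence detection.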
FLuc modulator: inhibits or activates purified firefly luciferase, miR-21 counter-screen | purified FLuc, Km substrates, luminescence inhibition | 6.9% of 360,000 active | P08659 | Potency, µM (titrated, usually from 57.5 µM), for the others: at the top dose activity change, negative = inhibition, usual class: inhibitors | AID 588342;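 further: plate controls were vehicle for no effect and reference inhibitor for full effect; nearly all actives have a fitted effect of over 55% in size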
Target sequence (P08659 whole entry, looked up): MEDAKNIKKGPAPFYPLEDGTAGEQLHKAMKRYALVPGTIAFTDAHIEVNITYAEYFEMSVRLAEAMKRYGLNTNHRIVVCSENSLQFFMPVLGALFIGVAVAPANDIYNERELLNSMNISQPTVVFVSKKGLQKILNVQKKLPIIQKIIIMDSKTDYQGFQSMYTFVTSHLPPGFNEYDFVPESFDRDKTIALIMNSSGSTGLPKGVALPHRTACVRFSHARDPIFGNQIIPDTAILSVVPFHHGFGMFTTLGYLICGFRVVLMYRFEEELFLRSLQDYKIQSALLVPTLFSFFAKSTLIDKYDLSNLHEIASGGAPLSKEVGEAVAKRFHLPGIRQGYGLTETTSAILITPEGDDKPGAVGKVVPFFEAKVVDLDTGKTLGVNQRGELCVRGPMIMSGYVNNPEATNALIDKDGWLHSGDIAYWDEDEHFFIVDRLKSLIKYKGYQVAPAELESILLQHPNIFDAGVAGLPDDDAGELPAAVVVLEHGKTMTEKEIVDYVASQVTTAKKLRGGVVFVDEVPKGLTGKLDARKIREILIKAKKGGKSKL
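Biochemical qHTS of compounds, final roughly 60 µM downward over six points, against 10 nM purified firefly luciferase using Km concentrations of substrates (10 uM D-luciferin, 10 uM ATP) in Tris acetate pH 7.5 buffer; luminescence output.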
ELG1 DNA repair: blocks ELG1-dependent DNA repair in HEK293T cells; 2.3% of 330,000 active; AID 504467; Potency, µM (titrated, usually from 46.1 µM), for inactives: top-dose activity change, negative = inhibition, usual class: inhibitors; HEK293T ELG1-luciferase reporter, luminescence, 16 h; DNA damage induced by 5-fluorouridine; further: on the % scale 0 is the no-effect control and ±100 the full control effect; nearly all actives have a fitted effect of over 55% in size
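In this reporter screen, reduction of luminescence relative to DMSO vehicle indicated activity. Compounds and 5-fluorouridine were added together to 2,000 cells per well, incubated for 16 hr at 37 °C, then developed with ONE-Glo.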
NPC1 prom act: activators of NPC1 promoter. Potency, µM (doses to about 9.22 µM), inactives show at the highest dose activation, actives largely listed as activators. 2.4% of 320,000 active. Huh7 NPC1 promoter luciferase reporter, 24 h; further: % of control where 0% means no effect; nearly all actives have a fitted effect of over 60% in size
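Huh7 reporter cells (NPC1 promoter driving luciferase) are dosed with compound for 24 h at 37 °C, 5% CO2; luciferase detection reagent is then added and luminescence measured after 10 min at ambient temperature.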
ELG1 genotoxic: inducers of genotoxicity in HEK293T ELG1-luciferase cells. Potency, µM (series often up to 46 µM), inactives show at the top dose activity change, positive = activation, hits mostly activators. HEK293T ELG1-luciferase reporter, luminescence, 16 h. 1.3% of 330,000 active; further: % of control where 0% means no effect; nearly all actives have a fitted effect of over 60% in size
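HEK293T cells expressing luciferase-tagged ELG1 were exposed to compound or DMSO vehicle for 16 hr at 37 °C and 5% CO2. Luciferase activity was then measured with ONE-Glo after 30 min at room temperature.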
* marks the source's active call; other numbers are inactive results; ? = inconclusive; nt = no result shown; [ ] = remark or other dose. Only some compounds are listed: those with a hit (about 9.4% of all), similar ones and a draw of the others. The call rests on the fitted dose curve; in most records, active means well fitted curve in the direction sought with a large enough effect; inconclusive means small, poorly fitted or top-dose-only effect, or another doubt; inactive means no such curve, though single readings can be large; an effect the other way counts as inactive or inconclusive. Potency means the concentration at half of the fitted maximal effect.

SMILES	SMN2 splice enh	Rab9 promoter act	FLuc modulator	ELG1 DNA repair	NPC1 prom act	ELG1 genotoxic
CC1(C)CC(=O)c2cc(-c3nc(-c4ccc(Cl)cc4)cs3)c(=O)n(-c3cccc(F)c3)c2C1	-0.3%	nt	-6.0%	nt	nt	nt
COc1ccc(-c2nc(SCC(=O)c3ccc(Br)cc3)n[nH]2)cc1	-12.9%	nt	0.7%	nt	nt	nt
CC(=O)c1ccc(NC(=O)c2ccc3nc(-c4ccco4)c(-c4ccco4)nc3c2)cc1	14.0%	-7.1%	12µM*	?	-7.7%	-8.3%
CS(=O)(=O)Nc1cccc(C2=NN(C(=O)c3ccco3)C(c3ccco3)C2)c1 (configuration not stated)	nt	-2.5%	16.9µM*	?	-15.1%	-4.6%
CC1CCCC(C)N1C(=O)c1cccc2c1-c1ccccc1/C2=N/O (configuration not stated)	-11.6%	1.2%	-10.6%	20.6µM*	-6.8%	-8.9%
Nc1nc2ccc(Cc3ccncc3)cc2s1	nt	?	16.9µM*	?	18.7%	?
O=C1C(N2CCOCC2)=C(n2nnc3ccccc32)C(=O)c2ccccc21	-64.0%	-24.8%	-7.2%	2.59µM*	-35.9%	-33.6%
CCC(C)NC(=O)Cn1c(-c2cccs2)cc2cc(Cl)ccc21 (configuration not stated)	nt	nt	-0.4%	nt	nt	nt
COC(=O)Cc1ccc2sc(-c3ccccc3)nc2c1	1.58µM*	2.51µM*	0.675µM*	?	1.58µM*	2.59µM*
COc1ccc(C(=O)Nc2ccccn2)cc1	2.4%	-4.1%	2.2%	-1.8%	-2.5%	-1.9%
CN(C)C(=O)c1cn(-c2ccccc2)nc1-c1cc2ccccc2oc1=O	21.0%	0.0%	-5.0%	0.0%	-0.5%	-4.4%
CS(=O)(=O)N1CCN(c2ccc(C(=O)NC34CC5CC(CC(C5)C3)C4)cc2[N+](=O)[O-])CC1	?	-3.1%	-17.2%	19.4%	1.4%	-2.0%
O=C(COc1ccccc1)Nc1ccccc1Cl	-11.2%	?	15.1µM*	?	?	?
O=C1/C(=N\S(=O)(=O)c2cccs2)C([n+]2ccc(CCCc3ccccc3)cc2)=C([O-])c2ccccc21	nt	-35.9%	-3.0%	13µM*	-17.1%	-3.7%
CCOC(=O)c1nnc2c(-c3ccc(Cl)cc3)c(C)nn2c1C	3.4%	nt	-18.6%	nt	nt	nt
Oc1ccccc1/C=N/N1CCN(c2ccccn2)CC1	nt	2.82µM*	13.5µM*	?	?	?
c1cncc(CNc2ncncc2-c2ccc3c(c2)OCO3)c1	-5.8%	nt	nt	nt	nt	nt
COc1ccc(-n2c(=O)c3c(c4cc(OC)ccc4n3C)n(CC(=O)N3CCCC3)c2=O)cc1	nt	nt	-6.5%	nt	nt	nt
CCOC(=O)COc1ccccc1/C=C1/NC(=O)NC1=O	-11.0%	-0.8%	5.8%	8.3%	-1.3%	-0.6%
Cc1nn2c(=O)cc(COC(=O)c3ccc(NC(=O)CCc4ccccc4)cc3)nc2s1	nt	nt	-3.6%	nt	nt	nt
N#Cc1c(C(F)(F)F)cc(-c2cccs2)nc1SCC(=O)Nc1ccccc1F	-0.4%	nt	-7.1%	nt	nt	nt
COc1ccccc1C(=O)Nc1nnc(SCC(=O)NCC2CCCO2)s1 (configuration not stated)	nt	3.55µM*	6.01µM*	?	1.41µM*	?
O=S(=O)(Nc1cccc(-c2ccc(N3CCCC3)nn2)c1)c1ccc(F)cc1F	nt	nt	15.1µM*	nt	nt	nt
Nc1[nH]n(-c2ccccc2)c(=O)c1N=Nc1ccc2c(c1)OCO2	nt	3.16µM*	2.39µM*	?	3.55µM*	?
COc1ccccc1OCc1cc(C(=O)N2CCN(C)C(c3ccccc3)C2)no1 (configuration not stated)	nt	2µM*	9.53µM*	?	3.98µM*	?
CC(C)(C)OC(=O)NCCCC1=CC2=CC(=O)C(C)(OC(=O)c3cnc4ccccc4n3)C(=O)C2=CO1 (configuration not stated)	-1.2%	nt	nt	nt	nt	nt
CC(=O)c1sc2nc(-c3cccs3)ccc2c1N	?	3.55µM*	7.57µM*	?	18.4%	11.6µM*
CCOC(=O)CC(NC(=O)CCc1c(C)nc2cc(-c3ccccc3)nn2c1C)c1ccc(C)cc1 (configuration not stated)	-20.1%	nt	-20.1%	nt	nt	nt
Cc1cccc(NC(=O)Cn2c(=O)n(Cc3ccc4c(c3)OCO4)c(=O)c3ccccc32)c1	-3.7%	nt	-2.1%	nt	nt	nt
Cc1ccccc1CN1CCN(c2nc3ccccc3s2)CC1	nt	1.41µM*	4.78µM*	?	1.58µM*	20.6µM*
